Calls of active or inactive are those of the source. The calls were made as follows: active = hit-call score of the fitted dose curve at least 0.9, where 1 is the maximum; inactive = score below 0.9.
assay: ATG_M_61_CIS: Attagene CIS-FACTORIAL HepG2 Assay for M61 Transcription Factor (Internal Marker) (AID 2282937); conditions: HepG2 Attagene CIS-FACTORIAL M61 internal marker reporter; actives raise or lower the signal
Description: ATG_CIS is a cell-based, multiplexed-readout assay that uses HepG2, a human liver cell line, with measurements taken at 24 hours after chemical dosing in a 24-well plate.ATG_M_61_CIS is one of 52 assay component(s) measured or calculated from the ATG_CIS assay. It is designed to make measurements of mRNA induction, a form of inducible reporter, as detected with fluorescence intensity signals by Reverse transcription polymerase chain reaction (RT-PCR) and Capillary electrophoresis technology.Data from the assay component ATG_M_61_CIS was analyzed into 1 assay endpoint. This assay endpoint, ATG_M_61_CIS, was analyzed with bidirectional fitting relative to DMSO as the negative control and baseline of activity. Using a type of inducible reporter, measures of mRNA for gain or loss-of-signal activity can be used to understand the background control at the transcription factor-level as they relate to the gene . Furthermore, this assay endpoint can be referred to as a secondary readout, because this assay has produced multiple assay endpoints where this one serves a background control function. To generalize the intended target to other relatable targets, this assay endpoint is annotated to the background measurement intended target family, where the subfamily is internal marker.
Human liver HepG2 cells are transiently transfected with multiple reporter transcription units (MRTUs) in 6-well plates using FuGene 6 reagent (Roche; 3 ml FuGene/1 mg DNA). The MRTU constructs are regulated by a cis-regulating element (promoter). […] A major difference between the CIS and TRANS system is that in CIS activities of endogenous TFs are measured, whereas the TRANS assay evaluates changes in activities of exogenous, chimeric NR-Gal4 proteins. […] At the end of 24 hour incubation, total RNA was isolated using TriZol reagent (Invitrogen). The isolated RNA is then reverse-transcribed using oligo(dT) primer and Mo-MLV reverse transcriptase (Invitrogen) with DNAse I (Ambion) treatment for 30 min. The one-tenth of the produced cDNA was amplified by PCR using Taq DNA polymerase (Invitrogen) and two reporter sequence-specific primers. The PCR products were fluorescently labeled by primer extension with 6-arboxyfluorescein (6-FAM) 5'-labeled reporter sequence-specific primer (2 min at 95 C, 20 s at 68 C and 10 min at 72 C) and these products were digested with 5U of HpaI (New England Biolabs) for 2h at 37 C. The fragments were purified using Qiaquick PCR columns (Qiagen), analyzed on an ABI 3130xL genetic analyzer (Applied Biosystems) with peak positions identified by using a set of X-rhodamine (ROX)-labeled MapMarker1000 molecular weight standards (BioVentures). The raw capillary electrophoresis data was processed using Attagraph software (Attagene).

Question: With `CCOP(=S)(OCC)O/N=C(\C#N)c1ccccc1` as the compound, how does the outcome read?
Answer: The outcome was “inactive”.

Question: With `Cc1cc(Cl)ccc1OC(C)C(=O)O` (stereo not given) as the compound, how does the outcome read?
Answer: The outcome was “inactive”.

Question: Which outcome does the source give for `CNC(=O)CSP(=O)(OC)OC` here?
Answer: Its outcome is “inactive”.

Question: For `Nc1ncn[nH]1`, which outcome is on record?
Answer: Its outcome is “inactive”.

Question: Which outcome does the source give for `O=c1nc(O)n(Cl)c(=O)n1Cl` here?
Answer: The outcome was “inactive”.

Question: With `CCOP(=O)(OCC)OC(=CCl)c1ccc(Cl)cc1Cl` as the compound, how does the outcome read?
Answer: Its outcome is “inactive”.

Question: For `CCN(CC)C(=O)C(Cl)=C(C)OP(=O)(OC)OC`, which outcome is on record?
Answer: Its outcome is “inactive”.

Question: For `CC(C)N(C(=O)CCl)c1ccccc1`, which outcome is on record?
Answer: The outcome was “inactive”.

Question: For `Brc1ccc(Br)cc1`, which outcome is on record?
Answer: The outcome was “inactive”.

Question: For `OCC(c1ccc(Cl)cc1)c1ccc(Cl)cc1`, which outcome is on record?
Answer: The outcome was “inactive”.

Question: Which outcome does the source give for `CCOC(=O)Cc1ccccc1` here?
Answer: The outcome was “inactive”.

Question: For `O=C(O)c1cc(I)cc(I)c1I`, which outcome is on record?
Answer: The outcome was “inactive”.

Question: With `O=C(NC(=O)c1c(F)cccc1F)Nc1cc(Cl)c(Oc2ncc(C(F)(F)F)cc2Cl)c(Cl)c1` as the compound, how does the outcome read?
Answer: The outcome was “inactive”.

Question: With `CCOP(=S)(OCC)Oc1ccc(Cl)cc1Cl` as the compound, how does the outcome read?
Answer: The outcome was “inactive”.

Question: With `CCOC(=O)c1ccccc1S(=O)(=O)NC(=O)Nc1nc(Cl)cc(OC)n1` as the compound, how does the outcome read?
Answer: Its outcome is “inactive”.

Question: For `O=[N+]([O-])c1ccc(Cl)c([N+](=O)[O-])c1`, which outcome is on record?
Answer: The outcome was “inactive”.

Question: With `C1CCC(C2CCCCC2)CC1` as the compound, how does the outcome read?
Answer: The outcome was “inactive”.

Question: With `O=[N+]([O-])c1cc([As](=O)(O)O)ccc1O` as the compound, how does the outcome read?
Answer: Its outcome is “inactive”.

Question: With `CC(C)[C@H](C(=O)OC(C#N)c1cccc(Oc2ccccc2)c1)c1ccc(OC(F)F)cc1` (stereo not given in full) as the compound, how does the outcome read?
Answer: Its outcome is “inactive”.

Question: Which outcome does the source give for `OCCN(CCO)CCO` here?
Answer: The outcome was “inactive”.

Question: Which outcome does the source give for `C=CCOC(F)(C(F)(F)F)C(F)(F)F` here?
Answer: Its outcome is “inactive”.

Question: Which outcome does the source give for `CC1(C)[C@H](C(=O)O[C@H](C#N)c2cccc(Oc3ccccc3)c2)[C@@H]1/C=C(\Cl)C(F)(F)F` here?
Answer: The outcome was “inactive”.

Question: For `C1CN2CCN1CC2`, which outcome is on record?
Answer: The outcome was “inactive”.

Question: Which outcome does the source give for `O=C=Nc1ccc(Cl)cc1` here?
Answer: Its outcome is “inactive”.

Question: For `O=C(NC(=O)c1c(F)cccc1F)Nc1ccc(Cl)cc1`, which outcome is on record?
Answer: The outcome was “inactive”.

Question: For `O=C(CBr)c1ccc(O)cc1`, which outcome is on record?
Answer: The outcome was “inactive”.

Question: For `CCNc1nc(NCC)nc(SC)n1`, which outcome is on record?
Answer: The outcome was “inactive”.

Question: Which outcome does the source give for `CCC(C)(C#N)N=NC(C)(C#N)CC` (stereo not given) here?
Answer: Its outcome is “inactive”.

Question: With `Cc1cc(Cl)ccc1OCCCC(=O)O` as the compound, how does the outcome read?
Answer: The outcome was “inactive”.

Question: With `CC(=Cc1ccccc1)[N+](=O)[O-]` as the compound, how does the outcome read?
Answer: Its outcome is “inactive”.

Question: For `CC(F)(F)CC(F)(F)F`, which outcome is on record?
Answer: The outcome was “inactive”.

Question: Which outcome does the source give for `CN(C)CCN(C)C` here?
Answer: Its outcome is “inactive”.

Question: With `CCOP(=O)(OCC)SCCSCC` as the compound, how does the outcome read?
Answer: The outcome was “inactive”.

Question: Which outcome does the source give for `CCCCCCCCCCCCc1cccc(S(=O)(=O)O)c1` here?
Answer: The outcome was “inactive”.

Question: For `COC(=O)c1cc(Oc2ccc(Cl)cc2Cl)ccc1[N+](=O)[O-]`, which outcome is on record?
Answer: Its outcome is “inactive”.

Question: For `C=CC(Cl)CCl` (stereo not given), which outcome is on record?
Answer: Its outcome is “inactive”.

Question: Which outcome does the source give for `O=C1C=CC(=O)c2ccccc21` here?
Answer: Its outcome is “inactive”.

Question: Which outcome does the source give for `CC1(C)[C@H](/C=C2\CCSC2=O)[C@@H]1C(=O)OCc1coc(Cc2ccccc2)c1` here?
Answer: The outcome was “inactive”.

Question: Which outcome does the source give for `O=C(O)C1(c2ccc3c(c2)OC[C@H](Cc2ccc(-c4ccccc4)cc2)[C@H]3O)CCCC1` here?
Answer: The outcome was “inactive”.

Question: For `O=C(O)COc1cc(Cl)c(Cl)cc1Cl`, which outcome is on record?
Answer: Its outcome is “inactive”.
